# According to PMC7862700, “An all-to-all approach to the identification of sequence-specific readers for epigenetic DNA modifications on cytosine”:
# Assays:
# Test in all cases: DAPPL (digital affinity profiling via proximity ligation, sequencing); 10 mM Tris-HCl pH 7.5, 50 mM NaCl, 1 mM DTT, 4% glycerol, room temperature, 30 min; GST-TFs on glutathione beads, 16-mer random dsDNA library, 0.1% formaldehyde crosslink after washing; high values mean tight binding
# [1] = target: T1, FEV (Homo sapiens, UniProt Q99581 1-238); details: protein: recombinant; tags: N-terminal GST; dsDNA, one strand shown
# T1 sequence: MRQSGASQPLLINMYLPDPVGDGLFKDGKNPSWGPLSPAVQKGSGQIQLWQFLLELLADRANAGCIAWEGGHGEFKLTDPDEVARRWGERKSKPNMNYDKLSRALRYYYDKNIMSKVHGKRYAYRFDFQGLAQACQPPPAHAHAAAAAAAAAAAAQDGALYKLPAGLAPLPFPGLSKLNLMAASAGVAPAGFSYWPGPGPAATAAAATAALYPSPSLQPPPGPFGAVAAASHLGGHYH
# Outline: (§1)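 GST fusions of human transcription factors were expressed in yeast and captured with glutathione beads. Once given DNA barcodes and pooled alongside a tag-only sample, they were incubated for 30 min at room temperature with 200 nmole of a random double-stranded 16-mer DNA library in Tris/NaCl/DTT/glycerol buffer, then washed, crosslinked (0.1% formaldehyde), proximity-ligated, PCR-amplified and sequenced on an Illumina NextSeq500. The binding signal of each hexamer is its read frequency for a factor divided by its frequency for the tag-only sample.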
# [2] = target: ETV5 (Homo sapiens, UniProt P41161 1-510); details: protein: recombinant; tags: N-terminal GST; dsDNA, one strand shown
# Outline: as §1
# [3] = target: HSF1 (Homo sapiens, UniProt Q00613 1-529); details: protein: recombinant; tags: N-terminal GST; chain copies: 3; dsDNA, one strand shown
# Outline: as §1
# [4] = target: T2, SPIC (Homo sapiens, UniProt Q8N5J4 1-248); details: protein: recombinant; tags: N-terminal GST; dsDNA, one strand shown
# T2 sequence: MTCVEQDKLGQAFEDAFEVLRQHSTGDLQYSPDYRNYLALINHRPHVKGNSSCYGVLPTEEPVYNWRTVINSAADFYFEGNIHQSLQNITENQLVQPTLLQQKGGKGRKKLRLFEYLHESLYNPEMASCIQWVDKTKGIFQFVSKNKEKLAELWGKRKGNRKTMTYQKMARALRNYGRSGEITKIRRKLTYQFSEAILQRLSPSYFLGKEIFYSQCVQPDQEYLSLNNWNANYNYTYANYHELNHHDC
# Outline: as §1
# [5] = target: ELF4 (Homo sapiens, UniProt Q99607 1-663); details: protein: recombinant; tags: N-terminal GST; dsDNA, one strand shown
# Outline: as §1
# [6] = target: T3, ELK4 (Homo sapiens, UniProt P28324-2 1-405); details: protein: recombinant; tags: N-terminal GST; dsDNA, one strand shown
# T3 sequence: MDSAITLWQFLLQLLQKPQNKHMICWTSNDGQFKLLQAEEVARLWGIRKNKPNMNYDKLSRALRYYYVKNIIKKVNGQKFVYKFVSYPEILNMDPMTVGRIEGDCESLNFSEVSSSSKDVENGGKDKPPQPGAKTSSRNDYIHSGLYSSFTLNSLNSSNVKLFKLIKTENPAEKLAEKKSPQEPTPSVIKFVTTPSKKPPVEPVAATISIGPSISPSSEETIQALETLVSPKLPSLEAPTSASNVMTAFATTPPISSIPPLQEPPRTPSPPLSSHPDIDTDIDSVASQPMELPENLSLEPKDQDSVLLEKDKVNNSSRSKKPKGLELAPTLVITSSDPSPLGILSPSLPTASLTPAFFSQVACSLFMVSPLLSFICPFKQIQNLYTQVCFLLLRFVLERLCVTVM
# Outline: as §1
# [7] = target: T4, ETV2 (Homo sapiens, UniProt O00321 1-342); details: protein: recombinant; tags: N-terminal GST; dsDNA, one strand shown
# T4 sequence: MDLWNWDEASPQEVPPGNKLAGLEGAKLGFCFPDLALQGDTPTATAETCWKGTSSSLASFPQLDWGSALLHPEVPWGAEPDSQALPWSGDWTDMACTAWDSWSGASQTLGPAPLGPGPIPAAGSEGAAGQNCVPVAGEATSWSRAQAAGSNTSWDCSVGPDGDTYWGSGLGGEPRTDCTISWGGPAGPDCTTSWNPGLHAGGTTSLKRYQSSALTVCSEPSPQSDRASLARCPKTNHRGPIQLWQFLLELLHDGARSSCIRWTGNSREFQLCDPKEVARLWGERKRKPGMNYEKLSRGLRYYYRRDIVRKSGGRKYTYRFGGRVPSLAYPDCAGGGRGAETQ
# Outline: as §1
# [8] = target: T5, ELF3 (Homo sapiens, UniProt P78545 1-371); details: protein: recombinant; tags: N-terminal GST; dsDNA, one strand shown
# T5 sequence: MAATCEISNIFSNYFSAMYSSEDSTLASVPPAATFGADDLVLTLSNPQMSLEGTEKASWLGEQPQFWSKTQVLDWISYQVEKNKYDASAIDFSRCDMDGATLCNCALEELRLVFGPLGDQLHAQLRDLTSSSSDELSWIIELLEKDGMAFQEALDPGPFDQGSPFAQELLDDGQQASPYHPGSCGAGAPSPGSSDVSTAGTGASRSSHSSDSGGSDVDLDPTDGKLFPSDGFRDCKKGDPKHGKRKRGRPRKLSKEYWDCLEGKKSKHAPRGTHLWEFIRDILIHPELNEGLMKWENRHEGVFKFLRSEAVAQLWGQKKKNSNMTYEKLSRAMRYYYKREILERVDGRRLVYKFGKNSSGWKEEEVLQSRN
# Outline: as §1
# [9] = target: CRX (Homo sapiens, UniProt O43186 1-299); details: protein: recombinant; tags: N-terminal GST; dsDNA, one strand shown
# Outline: as §1
# [10] = target: ETV1 (Homo sapiens, UniProt P50549 1-477); details: protein: recombinant; tags: N-terminal GST; dsDNA, one strand shown
# Outline: as §1
# [11] = target: T6, ERF (Homo sapiens, UniProt P50548 1-548); details: protein: recombinant; tags: N-terminal GST; dsDNA, one strand shown
# T6 sequence: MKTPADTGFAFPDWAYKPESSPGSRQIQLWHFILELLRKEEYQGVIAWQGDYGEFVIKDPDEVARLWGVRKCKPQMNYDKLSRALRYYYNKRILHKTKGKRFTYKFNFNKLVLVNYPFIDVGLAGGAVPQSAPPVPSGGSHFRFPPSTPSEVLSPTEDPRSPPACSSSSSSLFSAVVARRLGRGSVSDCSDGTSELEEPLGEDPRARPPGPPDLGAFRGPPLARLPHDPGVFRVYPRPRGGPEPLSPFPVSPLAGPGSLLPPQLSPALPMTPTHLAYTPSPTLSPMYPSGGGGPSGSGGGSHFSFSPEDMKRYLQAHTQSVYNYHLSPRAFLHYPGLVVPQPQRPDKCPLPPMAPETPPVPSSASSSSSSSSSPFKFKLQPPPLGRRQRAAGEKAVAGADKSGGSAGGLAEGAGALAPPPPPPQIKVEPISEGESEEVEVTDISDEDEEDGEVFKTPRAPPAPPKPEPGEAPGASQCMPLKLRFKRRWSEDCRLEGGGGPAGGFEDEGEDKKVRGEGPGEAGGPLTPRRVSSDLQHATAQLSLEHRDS
# Outline: as §1
# [12] = target: T7, ETV3L (Homo sapiens, UniProt Q6ZN32 1-361); details: protein: recombinant; tags: N-terminal GST; dsDNA, one strand shown
# T7 sequence: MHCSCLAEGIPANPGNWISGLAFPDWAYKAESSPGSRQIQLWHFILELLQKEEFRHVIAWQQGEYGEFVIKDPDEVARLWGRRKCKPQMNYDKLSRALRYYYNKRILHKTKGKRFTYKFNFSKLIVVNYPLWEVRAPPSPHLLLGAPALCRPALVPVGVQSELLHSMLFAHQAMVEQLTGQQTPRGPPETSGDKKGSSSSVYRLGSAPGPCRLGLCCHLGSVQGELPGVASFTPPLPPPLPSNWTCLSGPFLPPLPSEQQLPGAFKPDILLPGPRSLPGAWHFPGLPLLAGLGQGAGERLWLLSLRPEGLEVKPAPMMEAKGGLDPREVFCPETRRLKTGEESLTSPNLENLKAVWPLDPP
# Outline: as §1
# [13] = target: T8, ETS2 (Homo sapiens, UniProt P15036 1-469); details: protein: recombinant; tags: N-terminal GST; dsDNA, one strand shown
# T8 sequence: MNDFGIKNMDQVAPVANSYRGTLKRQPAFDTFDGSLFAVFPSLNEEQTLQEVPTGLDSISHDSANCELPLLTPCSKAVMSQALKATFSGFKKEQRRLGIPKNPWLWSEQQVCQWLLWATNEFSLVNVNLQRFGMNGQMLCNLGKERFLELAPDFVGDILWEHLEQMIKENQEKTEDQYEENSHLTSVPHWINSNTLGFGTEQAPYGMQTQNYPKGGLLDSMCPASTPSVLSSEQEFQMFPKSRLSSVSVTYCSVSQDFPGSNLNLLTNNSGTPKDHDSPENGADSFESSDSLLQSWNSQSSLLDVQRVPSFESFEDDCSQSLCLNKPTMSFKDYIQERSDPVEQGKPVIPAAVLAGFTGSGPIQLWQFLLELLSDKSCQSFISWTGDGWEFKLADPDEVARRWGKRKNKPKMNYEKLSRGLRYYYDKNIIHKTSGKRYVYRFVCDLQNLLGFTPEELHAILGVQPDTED
# Outline: as §1
# [14] = target: T9, SPDEF (Homo sapiens, UniProt O95238 1-335); details: protein: recombinant; tags: N-terminal GST; dsDNA, one strand shown
# T9 sequence: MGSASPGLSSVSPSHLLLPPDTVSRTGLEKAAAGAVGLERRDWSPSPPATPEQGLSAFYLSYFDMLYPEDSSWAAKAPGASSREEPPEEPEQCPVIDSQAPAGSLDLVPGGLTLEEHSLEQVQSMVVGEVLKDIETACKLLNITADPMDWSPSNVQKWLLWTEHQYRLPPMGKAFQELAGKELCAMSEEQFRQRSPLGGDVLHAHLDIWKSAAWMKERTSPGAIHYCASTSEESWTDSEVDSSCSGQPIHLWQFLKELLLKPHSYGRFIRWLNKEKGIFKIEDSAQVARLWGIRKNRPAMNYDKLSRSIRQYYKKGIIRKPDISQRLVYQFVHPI
# Outline: as §1
# [15] = target: T10, ETV7 (Homo sapiens, UniProt Q9Y603 1-341); details: protein: recombinant; tags: N-terminal GST; dsDNA, one strand shown
# T10 sequence: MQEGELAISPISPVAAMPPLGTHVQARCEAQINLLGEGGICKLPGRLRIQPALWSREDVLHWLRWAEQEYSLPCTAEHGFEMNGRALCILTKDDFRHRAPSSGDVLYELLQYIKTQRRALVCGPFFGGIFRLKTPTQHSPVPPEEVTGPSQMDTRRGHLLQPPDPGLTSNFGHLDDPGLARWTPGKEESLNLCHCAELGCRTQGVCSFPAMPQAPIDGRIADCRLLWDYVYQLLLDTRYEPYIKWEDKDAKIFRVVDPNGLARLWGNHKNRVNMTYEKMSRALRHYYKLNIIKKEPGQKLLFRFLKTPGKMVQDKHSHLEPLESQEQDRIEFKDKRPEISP
# Outline: as §1
# [16] = target: T11, ELF5 (Homo sapiens, UniProt Q9UKW6-2 1-255); details: protein: recombinant; tags: N-terminal GST; dsDNA, one strand shown
# T11 sequence: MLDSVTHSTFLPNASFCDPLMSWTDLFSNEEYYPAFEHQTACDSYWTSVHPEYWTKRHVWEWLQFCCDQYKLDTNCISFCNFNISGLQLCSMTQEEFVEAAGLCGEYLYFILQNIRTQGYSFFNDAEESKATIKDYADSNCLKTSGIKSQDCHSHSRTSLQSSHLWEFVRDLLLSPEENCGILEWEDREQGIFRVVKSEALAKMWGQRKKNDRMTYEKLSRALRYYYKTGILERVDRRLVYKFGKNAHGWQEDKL
# Outline: as §1
# [17] = target: T12, ETV3 (Homo sapiens, UniProt P41162-2 1-143); details: protein: recombinant; tags: N-terminal GST; dsDNA, one strand shown
# T12 sequence: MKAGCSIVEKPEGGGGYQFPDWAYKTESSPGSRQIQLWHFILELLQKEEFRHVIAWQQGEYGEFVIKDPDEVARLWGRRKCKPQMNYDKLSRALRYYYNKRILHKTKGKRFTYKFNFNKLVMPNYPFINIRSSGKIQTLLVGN
# Outline: as §1
# [18] = target: ETV6 (Homo sapiens, UniProt P41212 1-452); details: protein: recombinant; tags: N-terminal GST; dsDNA, one strand shown
# Outline: as §1
# Sequence of ETV6 (P41212 whole entry): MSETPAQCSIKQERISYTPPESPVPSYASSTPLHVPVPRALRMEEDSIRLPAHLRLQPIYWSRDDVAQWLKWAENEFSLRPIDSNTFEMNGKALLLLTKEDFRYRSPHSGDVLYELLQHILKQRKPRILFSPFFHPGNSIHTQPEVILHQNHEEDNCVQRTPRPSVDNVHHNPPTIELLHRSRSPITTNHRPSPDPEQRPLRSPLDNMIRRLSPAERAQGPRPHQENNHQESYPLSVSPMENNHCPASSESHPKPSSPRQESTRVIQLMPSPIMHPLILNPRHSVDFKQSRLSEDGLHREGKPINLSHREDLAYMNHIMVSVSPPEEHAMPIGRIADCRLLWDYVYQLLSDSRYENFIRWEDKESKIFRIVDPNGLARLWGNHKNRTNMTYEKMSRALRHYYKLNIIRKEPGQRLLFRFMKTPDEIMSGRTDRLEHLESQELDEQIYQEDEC
# Sequence of ETV1 (P50549 whole entry): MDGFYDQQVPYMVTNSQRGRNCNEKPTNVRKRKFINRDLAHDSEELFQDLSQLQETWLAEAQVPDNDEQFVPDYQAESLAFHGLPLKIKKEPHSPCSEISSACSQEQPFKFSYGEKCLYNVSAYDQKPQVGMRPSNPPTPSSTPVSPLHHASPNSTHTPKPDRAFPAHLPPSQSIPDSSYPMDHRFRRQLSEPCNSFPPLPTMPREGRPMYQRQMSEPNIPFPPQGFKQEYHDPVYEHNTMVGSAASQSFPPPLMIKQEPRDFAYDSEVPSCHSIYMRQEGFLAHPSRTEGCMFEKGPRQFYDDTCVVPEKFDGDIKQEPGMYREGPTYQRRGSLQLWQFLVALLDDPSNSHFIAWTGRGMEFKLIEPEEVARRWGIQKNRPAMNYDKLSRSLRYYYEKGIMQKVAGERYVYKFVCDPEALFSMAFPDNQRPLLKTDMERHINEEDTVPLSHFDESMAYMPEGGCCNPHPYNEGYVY
# Sequence of ELF4 (Q99607 whole entry): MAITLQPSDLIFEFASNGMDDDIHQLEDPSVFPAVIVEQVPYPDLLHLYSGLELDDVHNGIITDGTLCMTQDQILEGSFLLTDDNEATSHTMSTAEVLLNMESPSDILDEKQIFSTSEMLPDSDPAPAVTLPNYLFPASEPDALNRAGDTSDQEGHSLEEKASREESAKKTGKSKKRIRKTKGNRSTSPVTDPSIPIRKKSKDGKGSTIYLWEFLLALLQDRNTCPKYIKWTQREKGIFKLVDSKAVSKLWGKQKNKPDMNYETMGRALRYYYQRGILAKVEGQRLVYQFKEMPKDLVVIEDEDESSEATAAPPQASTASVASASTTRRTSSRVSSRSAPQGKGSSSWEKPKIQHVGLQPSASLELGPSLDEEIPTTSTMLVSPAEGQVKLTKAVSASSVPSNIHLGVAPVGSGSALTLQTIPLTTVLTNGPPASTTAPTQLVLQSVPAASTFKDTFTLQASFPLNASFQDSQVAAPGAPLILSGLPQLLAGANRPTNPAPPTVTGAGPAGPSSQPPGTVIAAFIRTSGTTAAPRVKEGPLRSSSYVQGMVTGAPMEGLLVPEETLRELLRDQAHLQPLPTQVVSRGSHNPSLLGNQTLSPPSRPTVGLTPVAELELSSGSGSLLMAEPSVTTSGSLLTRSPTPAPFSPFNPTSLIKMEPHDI
# Sequence of CRX (O43186 whole entry): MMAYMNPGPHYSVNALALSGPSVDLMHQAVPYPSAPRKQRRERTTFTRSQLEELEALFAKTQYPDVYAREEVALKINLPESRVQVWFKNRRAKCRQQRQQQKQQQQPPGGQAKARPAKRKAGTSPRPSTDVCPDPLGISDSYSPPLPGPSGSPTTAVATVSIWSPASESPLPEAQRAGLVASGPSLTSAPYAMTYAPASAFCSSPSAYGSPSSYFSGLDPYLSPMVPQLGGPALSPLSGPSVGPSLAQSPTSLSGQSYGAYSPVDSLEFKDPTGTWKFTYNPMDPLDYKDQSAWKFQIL
# Sequence of ETV5 (P41161 whole entry): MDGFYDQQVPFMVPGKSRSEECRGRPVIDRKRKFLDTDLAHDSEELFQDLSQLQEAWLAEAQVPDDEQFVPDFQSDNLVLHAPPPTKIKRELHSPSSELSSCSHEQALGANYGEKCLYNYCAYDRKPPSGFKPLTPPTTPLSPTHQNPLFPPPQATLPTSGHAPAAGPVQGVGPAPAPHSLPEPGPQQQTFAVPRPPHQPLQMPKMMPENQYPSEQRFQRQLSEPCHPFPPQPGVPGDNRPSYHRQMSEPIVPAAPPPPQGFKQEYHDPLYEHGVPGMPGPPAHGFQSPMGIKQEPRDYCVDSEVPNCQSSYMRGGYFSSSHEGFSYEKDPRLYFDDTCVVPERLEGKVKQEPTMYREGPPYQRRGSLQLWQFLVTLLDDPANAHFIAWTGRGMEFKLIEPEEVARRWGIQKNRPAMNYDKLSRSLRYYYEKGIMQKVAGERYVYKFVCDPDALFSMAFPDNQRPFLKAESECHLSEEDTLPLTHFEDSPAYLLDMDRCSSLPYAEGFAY
# Sequence of HSF1 (Q00613 whole entry): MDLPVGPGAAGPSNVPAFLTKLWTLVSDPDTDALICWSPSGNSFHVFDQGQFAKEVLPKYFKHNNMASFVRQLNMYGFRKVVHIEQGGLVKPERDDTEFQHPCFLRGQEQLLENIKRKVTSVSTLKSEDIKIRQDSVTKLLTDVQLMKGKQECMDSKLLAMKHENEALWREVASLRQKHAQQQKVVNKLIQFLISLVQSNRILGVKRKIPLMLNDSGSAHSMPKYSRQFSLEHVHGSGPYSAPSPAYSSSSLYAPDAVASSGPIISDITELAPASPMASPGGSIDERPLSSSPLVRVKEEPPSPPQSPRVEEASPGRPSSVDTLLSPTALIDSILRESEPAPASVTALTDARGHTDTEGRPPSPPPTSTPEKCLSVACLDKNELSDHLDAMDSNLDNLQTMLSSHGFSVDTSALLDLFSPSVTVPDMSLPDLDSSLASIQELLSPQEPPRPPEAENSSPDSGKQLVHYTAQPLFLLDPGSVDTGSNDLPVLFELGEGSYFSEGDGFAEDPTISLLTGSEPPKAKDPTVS
sequence,measurement,setting,value
TCCCGG,binding signal,[1],"2.09 fold enrichment (6-mer frequency, TF over GST control)"
same,binding signal,[2],"2.27 fold enrichment (6-mer frequency, TF over GST control)"
same,binding signal,[3],"1.37 fold enrichment (6-mer frequency, TF over GST control)"
same,binding signal,[4],"2.35 fold enrichment (6-mer frequency, TF over GST control)"
same,binding signal,[5],"2 fold enrichment (6-mer frequency, TF over GST control)"
same,binding signal,[6],"1.91 fold enrichment (6-mer frequency, TF over GST control)"
same,binding signal,[7],"2 fold enrichment (6-mer frequency, TF over GST control)"
same,binding signal,[8],"2.17 fold enrichment (6-mer frequency, TF over GST control)"
same,binding signal,[9],"1.41 fold enrichment (6-mer frequency, TF over GST control)"
same,binding signal,[10],"2.21 fold enrichment (6-mer frequency, TF over GST control)"
same,binding signal,[11],"1.77 fold enrichment (6-mer frequency, TF over GST control)"
same,binding signal,[12],"2.2 fold enrichment (6-mer frequency, TF over GST control)"
same,binding signal,[13],"2.34 fold enrichment (6-mer frequency, TF over GST control)"
same,binding signal,[14],"2.76 fold enrichment (6-mer frequency, TF over GST control)"
same,binding signal,[15],"1.92 fold enrichment (6-mer frequency, TF over GST control)"
same,binding signal,[16],"3.07 fold enrichment (6-mer frequency, TF over GST control)"
same,binding signal,[17],"2.44 fold enrichment (6-mer frequency, TF over GST control)"
same,binding signal,[18],"2.46 fold enrichment (6-mer frequency, TF over GST control)"
